From PubChem BioAssay (EPA / NIEHS)
Inconclusive results are not listed. Active and inactive are the calls of the source. The calls were made as follows, unless noted: active = hit-call score of the fitted dose curve at least 0.9, where 1 is the maximum; inactive = score below 0.9.

Legend:
[1] = molecular target: human Thyroid Receptor alpha (THRa1), THRA (gene 7067) (UniProt P10827); assay: ATG_THRa1_TRANS: Attagene TRANS-FACTORIAL HepG2 Assay for human Thyroid Receptor alpha (THRa1) (AID 2283014; active = hit-call score of the fitted dose curve at least 0.9, where 1 is the maximum)
Method in brief: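 First, HepG2 cells receive multiple GAL4-UAS reporter units and the chimeric receptor. They are then dosed for 24 h, after which RNA is reverse-transcribed, amplified, labelled, HpaI-cut and sized by capillary electrophoresis; gain relative to DMSO is scored.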

[2] = read-out: E-selectin (Homo sapiens) (UniProt P16581); assay: BSK_3C_Eselectin: BioMAP Diversity Plus: 3C Assay for Eselectin Biomarker Activity (AID 2283015); settings: primary human endothelial cells (HUVEC); actives raise or lower the signal
Method in brief: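 Human vascular endothelium from umbilical vein is exposed to test chemicals for 24 h. E-selectin levels are read by ELISA and compared with DMSO controls.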

[3] = read-out: Interleukin-1 alpha (IL1a), IL1A (gene 3552); assay: BSK_BE3C_IL1a: BioMAP Diversity Plus: BE3C Assay for Interleukin-1 alpha (IL1a) Biomarker Activity (AID 2283016); settings: primary human bronchial epithelial cells; actives raise or lower the signal
Method in brief: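 Cultures of primary human bronchial epithelial cells receive test chemical. After 24 h, IL-1a is quantified by ELISA, while parallel wells are fixed in TCA and SRB-stained for total protein. Changes in either direction are fitted relative to DMSO.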

[4] = read-out: Monocyte Chemoattractant Protein-1 (MCP1), CCL2 (gene 6347); assay: BSK_3C_MCP1: BioMAP Diversity Plus: 3C Assay for Monocyte Chemoattractant Protein-1 (MCP1) Biomarker Activity (AID 2283017); settings: primary human endothelial cells (HUVEC); actives raise or lower the signal
Method in brief: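 Endothelial cells from human umbilical vein are dosed with chemical, cultured 24 h, then assayed for MCP-1 by ELISA; both increases and decreases are modelled against DMSO controls.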

[5] = read-out: Monocyte Chemoattractant Protein-1 (MCP1), CCL2 (gene 6347); assay: BSK_4H_MCP1: BioMAP Diversity Plus: 4H Assay for Monocyte Chemoattractant Protein-1 (MCP1) Biomarker Activity (AID 2283018); settings: primary human endothelial cells (HUVEC); actives raise or lower the signal
Method in brief: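 Readout: MCP-1 ELISA on compound-treated HUVEC, sampled 24 h post-dosing. Baseline and negative control DMSO; bidirectional fit. Overt toxicity checked alongside by sulforhodamine B protein staining at time of biomarker measurement.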

[6] = read-out: Human Leukocyte Antigen - DR isotype (HLADR), HLA-DRA (gene 3122); assay: BSK_3C_HLADR: BioMAP Diversity Plus: 3C Assay for Human Leukocyte Antigen - DR isotype (HLADR) Biomarker Activity (AID 2283019); settings: primary human endothelial cells (HUVEC); actives raise or lower the signal
Method in brief: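 Endothelial cells from human umbilical vein are treated with test chemical; after 24 h, HLA-DR levels are measured by ELISA. Data are fitted in both directions using DMSO as the baseline.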

[7] = read-out: Interleukin-8 (IL8), CXCL8 (gene 3576); assay: BSK_3C_IL8: BioMAP Diversity Plus: 3C Assay for Interleukin-8 (IL8) Biomarker Activity (AID 2283020); settings: primary human endothelial cells (HUVEC); actives raise or lower the signal
Method in brief: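 Human vascular endothelial cells (umbilical vein) in the 3C system; IL-8 level detected by ELISA at 24 h post-dose, with DMSO as baseline.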

[8] = read-out: Monokine induced gamma interferon (MIG), CXCL9 (gene 4283); assay: BSK_3C_MIG: BioMAP Diversity Plus: 3C Assay for Monokine induced gamma interferon (MIG) Biomarker Activity (AID 2283021); settings: primary human endothelial cells (HUVEC); actives raise or lower the signal;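 as to AC50: MIG protein level measured by immunoassay in the treated endothelial cultures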
Method in brief: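 After 24 h of treatment, human umbilical vein endothelial cultures (3C system) had their MIG biomarker level determined by ELISA, with DMSO serving as negative control.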

[9] = molecular target: human Vitamin D Receptor (VDR), VDR (gene 7421) (UniProt P11473); assay: ATG_VDR_TRANS: Attagene TRANS-FACTORIAL HepG2 Assay for human Vitamin D Receptor (VDR) (AID 2283022; active = hit-call score of the fitted dose curve at least 0.9, where 1 is the maximum)
Method in brief: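 Fluorescence of labelled reporter cDNA fragments, resolved by capillary electrophoresis, gives mRNA induction after 24 h treatment of HepG2 cells carrying transfected Gal4-fusion reporter units. Activity is fitted in the positive direction with DMSO as baseline.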

[10] = BSK_3C_SRB: Viability Assessment in the BioMAP Diversity Plus: 3C Assay (AID 2283023); settings: primary human endothelial cells (HUVEC);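 also: cells read 24 h after compound dosing; fitted both ways against DMSO so a hit may be signal rise or drop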
Method in brief: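 Cells were dosed with chemical, cultured 24 h, fixed with 10% TCA, stained with 0.1% SRB and read at 560 nm. Human umbilical vein endothelium was used; DMSO served as negative control and baseline.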

Measured: AC50

Sequence of human Vitamin D Receptor (VDR), VDR (gene 7421) (P11473 whole entry, looked up, the tested form may be a part): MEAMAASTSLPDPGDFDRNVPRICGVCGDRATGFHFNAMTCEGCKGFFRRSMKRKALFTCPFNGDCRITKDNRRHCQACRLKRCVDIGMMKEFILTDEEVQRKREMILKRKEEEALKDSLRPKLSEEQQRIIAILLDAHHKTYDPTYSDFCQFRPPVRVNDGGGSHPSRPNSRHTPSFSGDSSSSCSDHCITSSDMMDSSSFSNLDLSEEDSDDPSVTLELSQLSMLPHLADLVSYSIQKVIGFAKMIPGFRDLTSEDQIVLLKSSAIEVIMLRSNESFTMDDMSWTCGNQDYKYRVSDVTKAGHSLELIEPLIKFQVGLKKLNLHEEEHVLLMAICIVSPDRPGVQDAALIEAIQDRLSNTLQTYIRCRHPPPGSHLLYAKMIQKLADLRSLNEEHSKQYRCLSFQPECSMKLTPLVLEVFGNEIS
Sequence of human Thyroid Receptor alpha (THRa1), THRA (gene 7067) (P10827 whole entry, looked up, the tested form may be a part): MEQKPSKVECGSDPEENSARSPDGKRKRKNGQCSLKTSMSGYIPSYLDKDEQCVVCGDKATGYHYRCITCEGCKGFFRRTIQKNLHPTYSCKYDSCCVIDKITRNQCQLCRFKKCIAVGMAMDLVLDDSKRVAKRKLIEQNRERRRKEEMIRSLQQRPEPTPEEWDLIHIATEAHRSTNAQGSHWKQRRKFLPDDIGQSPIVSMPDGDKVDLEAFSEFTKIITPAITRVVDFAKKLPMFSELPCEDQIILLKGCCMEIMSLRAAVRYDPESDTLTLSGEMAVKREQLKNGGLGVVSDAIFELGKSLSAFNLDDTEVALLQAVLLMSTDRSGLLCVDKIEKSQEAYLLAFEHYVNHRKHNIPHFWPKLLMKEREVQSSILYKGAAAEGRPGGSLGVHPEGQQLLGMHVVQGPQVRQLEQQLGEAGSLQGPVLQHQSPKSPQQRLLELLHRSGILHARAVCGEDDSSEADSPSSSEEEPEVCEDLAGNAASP
Sequence of E-selectin (Homo sapiens) (P16581 whole entry, looked up): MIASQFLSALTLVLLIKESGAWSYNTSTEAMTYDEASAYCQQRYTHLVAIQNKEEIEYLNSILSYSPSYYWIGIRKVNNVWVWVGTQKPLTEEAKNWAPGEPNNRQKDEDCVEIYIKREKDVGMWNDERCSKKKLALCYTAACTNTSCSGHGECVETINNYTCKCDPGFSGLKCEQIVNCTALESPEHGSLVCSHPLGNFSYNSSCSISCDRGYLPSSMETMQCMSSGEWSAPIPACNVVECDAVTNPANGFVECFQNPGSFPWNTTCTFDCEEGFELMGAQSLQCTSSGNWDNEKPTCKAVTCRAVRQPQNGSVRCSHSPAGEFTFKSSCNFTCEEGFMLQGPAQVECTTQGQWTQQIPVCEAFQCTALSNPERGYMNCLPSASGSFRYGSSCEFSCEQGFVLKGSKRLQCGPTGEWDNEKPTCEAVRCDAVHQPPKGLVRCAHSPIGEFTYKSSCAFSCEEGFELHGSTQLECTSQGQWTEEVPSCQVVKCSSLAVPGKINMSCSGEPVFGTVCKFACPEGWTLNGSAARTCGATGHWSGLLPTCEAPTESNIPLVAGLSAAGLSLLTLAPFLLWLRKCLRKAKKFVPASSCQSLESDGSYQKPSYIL

N#Cc1cccnc1
not listed: [8] | [9] | [10]
inactive: all other assays above

Oc1cc(Cl)c(Cl)cc1Cl
inactive: [1] | [3]
active: [2] 35.4 µM | [4] 33.3 µM | [5] 20 µM | [6] 16.8 µM | [7] 31.7 µM

CCC(C)(C#N)N=NC(C)(C#N)CC (stereo not drawn)
not listed: [9] | [10]
inactive: all other assays above

CCOP(=O)(OCC)SCCSCC
not listed: [8] | [9] | [10]
inactive: all other assays above

CC(C)O.CC(C)O.OCCN(CCO)CCO.OCCN(CCO)CCO.[Ti]
not listed: [8] | [9] | [10]
inactive: all other assays above

CCOc1cc(C=O)ccc1O
inactive: [1]

Cc1ccccc1OP(=O)(Oc1ccccc1C)Oc1ccccc1C
active: [2] 5.43 µM | [3] 10.7 µM | [4] 10.2 µM | [5] 6.27 µM | [6] 6.21 µM | [7] 5.37 µM | [10] 6.89 µM
inactive: [1] | [8] | [9]

CN(N=O)C(N)=O
inactive: [1]

Nc1ccc(N)cc1
not listed: [10]
inactive: all other assays above

Clc1cccc(Cl)c1
not listed: [10]
inactive: all other assays above

O=C(O)COc1cc(Cl)c(Cl)cc1Cl
not listed: [8] | [9] | [10]
inactive: all other assays above

O=C(O)COc1ccc(Cl)cc1
inactive: [1]

Nc1nc(N)nc(Cl)n1
inactive: [1]

Cc1ccc2nc3sc(=O)sc3nc2c1
inactive: [3]
active: [1] 6.55 µM | [2] 8.99 µM | [4] 7.34 µM | [5] 5 µM | [6] 5.97 µM | [7] 5 µM | [8] 8.57 µM

CC(C)(C)c1cc([N+](=O)[O-])cc(C(C)(C)C)c1O
active: [2] 0.549 µM | [6] 0.016 µM
not listed: [10]
inactive: all other assays above

CCOC(=O)CC(=O)CCl
active: [1] 100 µM | [2] 20 µM | [3] 20 µM | [6] 28.1 µM | [7] 3.97 µM
inactive: [4] | [5] | [8]

O=C(NC(=O)c1c(F)cccc1F)Nc1ccc(Cl)cc1
inactive: [1]

Cc1ccccc1OP(=O)(Oc1ccccc1)Oc1ccccc1
inactive: [1] | [8] | [9]
active: [2] 20 µM | [3] 6.89 µM | [4] 31 µM | [5] 20 µM | [6] 30.4 µM | [7] 20 µM

O=c1oc2ccccc2c(O)c1C(CC(O)c1ccc(-c2ccc(Br)cc2)cc1)c1ccccc1 (stereo not drawn)
inactive: [1] | [7]
active: [2] 19.1 µM | [3] 5.31 µM | [4] 10.5 µM | [5] 1.47 µM | [6] 8.28 µM

CCC[CH2][Sn]([Cl])([Cl])[CH2]CCC
inactive: [1]

COP(=S)(OC)Oc1cc(Cl)c(I)cc1Cl
inactive: [1]

Oc1cccc(-c2ccccc2)c1
inactive: [1] | [3] | [7]
active: [2] 32 µM | [4] 30.6 µM | [5] 20 µM | [6] 32.9 µM

c1ccc2sc(SNC3CCCCC3)nc2c1
active: [6] 29.3 µM
not listed: [10]
inactive: all other assays above

c1ccc(-c2cccc(-c3ccccc3)c2)cc1
inactive: [1]
active: [2] 11.4 µM | [3] 11.6 µM | [4] 12.4 µM | [5] 5.91 µM | [6] 9.9 µM | [7] 7.45 µM

Oc1ccc(Cc2ccc(O)cc2)cc1
not listed: [8] | [9] | [10]
inactive: all other assays above

CCOC(=O)Cc1ccccc1
inactive: [1]

O=c1[nH]c(=O)n(Cl)c(=O)n1Cl
inactive: [1]

CCCCOC(C)=O
inactive: [1]

Nc1cccnc1
inactive: [1]

CCCCN(CCCC)C(=S)[S-].CCCCN(CCCC)C(=S)[S-].[Ni+2]
not listed: [9] | [10]
inactive: all other assays above

O=c1nc(O)n(Cl)c(=O)n1Cl
inactive: [1]

CC(O)(CS(=O)(=O)c1ccc(F)cc1)C(=O)Nc1ccc(C#N)c(C(F)(F)F)c1 (stereo not drawn)
inactive: [1]

Clc1ccc(C(Cl)(Cl)Cl)cn1
inactive: [1]

O=C(O)c1cc(I)cc(I)c1I
inactive: [1]

CCCCOC(=O)COC(=O)c1ccccc1C(=O)OCCCC
not listed: [8] | [9] | [10]
inactive: all other assays above

O=[N+]([O-])c1cccc2ccccc12
not listed: [9] | [10]
inactive: all other assays above

C=CC(=O)OCC(COC(=O)C=C)(COC(=O)C=C)COC(=O)C=C
inactive: [1]

Cc1ccc(CCl)cc1
inactive: [1]

CCN(CC)C(=O)C(Cl)=C(C)OP(=O)(OC)OC
not listed: [8] | [9] | [10]
inactive: all other assays above

CC(C)C(C)(N)C#N (stereo not drawn)
inactive: [1] | [9]

N#Cc1ccccc1N
inactive: [1] | [9]
